# According to PubChem BioAssay AID686978 (National Center for Advancing Translational Sciences (NCATS), 2013):
# About 64,000 (15%) of roughly 420,000 compounds were called active. Not shown: some 27% with an inconclusive outcome. Only a sample is shown. Unmarked numbers belong to inactive results. Calls come from the whole dose curve; as a rule, active = well fitted inhibition curve with a large enough effect; inconclusive = small, poorly fitted or top-dose-only effect; inactive = flat fitted curve, though single readings scatter.
# Test: qHTS for Inhibitors of human tyrosyl-DNA phosphodiesterase 1 (TDP1): qHTS in cells in absence of CPT; note: nearly all actives have a fitted effect of over 55% in size
# Conditions: DT40 Tdp1-/- hTDP1 cells, no CPT, ATP luminescence, 48 h; activity change, negative = growth inhibition: at 46.2 µM (top of the series)
# Method in brief: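 Compound effects on proliferation are scored in DT40 Tdp1-/-;hTDP1 cells in the absence of CPT. ATP levels (CellTiter-Glo luminescence) are recorded after a ≥48 hr, 37 °C incubation.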
# % is set by controls: 0 for no effect and ±100 for the full control effect; potency is the fitted concentration of half-maximal effect.
SMILES,"activity change, negative = growth inhibition",Potency
Cc1ccc(-c2c3c(=O)n(C)c(=O)n(C)c3cn2-c2ccccc2O)cc1,-4.34%,–
Cc1cccc(C)c1NC(=O)N1CC=C(n2c(=O)[nH]c3ccccc32)CC1,–,20.6 µM (active)
Cc1ccc2oc(=O)ccc2c1,-1.58%,–
Cc1ccc2c(C)c(C(=O)N3CCC(N4CCC(C(=O)NC5CC5)CC4)CC3)oc2c1,-6.02%,–
CCOCCCNC(=O)C1(O)c2cc(Br)ccc2NC(=O)N1c1ccc(C)c(C)c1 (stereo not drawn),10.1%,–
Cn1cccc1C(=O)N1CCc2ccccc2C1,0.109%,–
O=C(NC(Cc1ccc(O)cc1)C(=O)O)/C(=C/c1ccccc1)NC(=O)c1ccccc1 (stereo not drawn),3.55%,–
O=P(c1cccs1)(c1cccs1)c1cccs1,-0.74%,–
O=C(CN1C(=O)c2ccccc2S1(=O)=O)NC1CCCCC1,0.24%,–
O=C(c1ccccc1)c1ccc2nc(N3CCCCC3)c3nncn3c2c1,–,13 µM (active)
CCN(CC(=O)Nc1c(F)cccc1F)C(=O)Cc1cccs1,-19.1%,–
CC1(c2ccc(Cl)cc2Cl)NC(=O)N(CC(=O)Nc2cccnc2Cl)C1=O (stereo not drawn),-11%,–
Cc1ccc(N2C(=O)C3C4C=CC(CC4)C3C2=O)cc1Br (stereo not drawn),-0.847%,–
CCN(CC)CCn1c2c(c(SCC(=O)Nc3nc4ccccc4s3)nc1=O)CCCC2,-54.2%,–
COc1ccccc1C(=O)NC(CCSC)C(=O)NNC(=O)c1ccccc1C (stereo not drawn),-3.37%,–
N#CCSc1nc2ccc(N3CCOCC3)cc2c(=O)n1CCc1ccccc1,–,20.6 µM (active)
CC(C)(C)NC(=O)NC(=O)COC(=O)Cc1ccc(Cl)cc1Cl,-0.501%,–
CCn1c(CNc2ccc(OC)cc2)nnc1SCC(=O)c1ccc(OC)cc1,-21.5%,–
Cc1cc(NC(=O)CCC(=O)N(Cc2ccccc2)C(C(=O)NC2CCCC2)c2ccc(C)o2)no1 (stereo not drawn),-28.1%,–
COc1cccc(NC(=O)NCc2ccc(F)cc2)c1,-8.3%,–
COc1ccc(C2NC(=O)N(C)C3=C2C(=O)N(c2ccc(C(=O)O)cc2)C3)cc1 (stereo not drawn),-25.2%,–
COc1cc(C(=O)NCC(c2ccco2)N2CCCC2)ccc1OCc1ccccc1 (stereo not drawn),-17.8%,–
COC(=O)c1ccc(NC(=O)CSc2nc(N)c(NC(=O)c3ccc(Br)o3)c(=O)[nH]2)cc1,3.08%,–
C#CCOCCOCCOCCNc1nc(N2CCN(C(=O)[C@H](CCCN=C(N)N)n3cc(C(N)[C@@H](C)CC)nn3)CC2)nc(N2CCN(C(=O)[C@H](CO)n3cc([C@@H](N)C(C)C)nn3)CC2)n1 (stereo partly drawn),-2.88%,–
COc1ccc(OC)c(C(=O)c2ccc(Cl)cc2)c1,2.86%,–
CC(=O)Nc1ccc(Oc2ccc3c(c2)C(=O)NC3=O)cc1,6.04%,–
Cc1ccc2cccc(NC(=O)c3ccc(OC(C)C)cc3)c2n1,–,29.1 µM (active)

SMILES,"activity change, negative = growth inhibition",Potency
COc1ccc(CCN(C)CCN2C(=O)c3ccccc3C2=O)cc1OC,-23.2%,–
COc1ccc(CNC(=O)c2cc3c(=O)[nH]c4ccccc4c3s2)cc1,0.873%,–
COc1cc(OC)cc(C(=O)NNC(=O)CNC(=O)c2ccc(Br)o2)c1,-1.82%,–
CCCCCCn1c(=O)n2n(c1=O)C[C@]1(OC(=O)NCc3ccc(OC)c(OC)c3)CN(S(=O)(=O)c3ccc(C)cc3)C[C@]1(O)C2,–,20.6 µM (active)
Cc1ccc(-c2nn(-c3ccc(F)cc3)cc2C(=O)NCC(c2cccs2)N2CCOCC2)cc1 (stereo not drawn),–,14.6 µM (active)
CC(=O)N1CCC(C(=O)OCc2ccc(Cl)cc2)(c2ccccc2)CC1,–,11.6 µM (active)
NS(=O)(=O)c1cccnc1Nc1cccc(Cl)c1,-28.7%,–
COc1ccc(CCN2CNc3c(c(=O)n(C)c(=O)n3C)C2)cc1OC,-22.6%,–
Cc1cc2nc(SCCN3CCOCC3)[nH]c2cc1C,-12.7%,–
Cc1ccc(C(=O)NC(=S)Nc2ccc3[nH]c(=O)[nH]c3c2)cc1C,3.34%,–
O=C(CC1SCCNC1=O)Nc1ccc(Cl)cc1 (stereo not drawn),-10.1%,–
COCCCn1c(CCC(=O)O)ccc1-c1ccc(F)cc1,-4.41%,–
NC(=O)Cc1ccc2sc(-c3ccccc3)nc2c1,-21.5%,–
CCc1nc2c(=O)[nH]cnc2o1,-5.21%,–
CCN1CCN(CCCNC(=O)c2cnn(-c3ccc(C)cc3C)c2C2CCN(C(=O)OC(C)(C)C)CC2)CC1,–,20.6 µM (active)
COc1ccc2[nH]cc(CCNc3ncnc4ccc(-c5ccc(C(=O)N(C)C)cc5)cc34)c2c1,–,9.2 µM (active)
O=P(O)(CP(=O)(c1ccccc1)c1ccccc1)c1ccccc1,5.73%,–
N#Cc1cccc(CSc2nnc(CCCO)n2-c2ccccc2)c1,-6.18%,–
Nn1c(SCC(=O)Nc2nccs2)nncc1=O,-5.81%,–
O=c1c2cc([N+](=O)[O-])ccc2nc2n1CCC2,-13.8%,–
O=C(O)CCCN1C(=O)c2ccccc2Sc2ncccc21,10.6%,–
CCOC(=O)c1ccccc1OC(=O)Oc1ccccc1C(=O)OCC,-23.8%,–
O=C(N/N=C/c1ccc2c(c1)OCO2)c1ccc(Cn2cc([N+](=O)[O-])cn2)o1,-19.9%,–
COc1cccc(NC(=O)c2cc(S(=O)(=O)N3CCc4ccccc43)cn2C)c1,-1.2%,–
Cc1ccc2nc(N3CCN(C(=O)c4ccco4)CC3)sc2c1,-28.4%,–
CC1CCCC(NC(=O)c2cc(-c3ccncc3)nc3ccccc23)C1C (stereo not drawn),–,23.1 µM (active)
